# Results from the supplement of paper PMC12669032.
# Unmarked numbers belong to inactive results.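 The calls were made as follows: active = AUC reduced over 20% with Padj below 0.05 in at least 2 of 3 replicates; inactive = otherwise.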
# What was measured:
# [1] = system: Roseburia intestinalis; experiment: growth AUC relative to DMSO control (median of replicates) (fraction); higher = more growth (less inhibition), active = hit call of the paper; details: 20 µM; 24 h
# How it was run: (§1)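 For each compound at 20 µM (1% DMSO), gut bacterial monocultures seeded at OD600 0.05 grew anaerobically in mGAM at 37 °C in round-bottom 96-well plates. Hourly OD600 readings over 24 h gave growth curves whose minimum OD was set to 0. Area under these curves was normalised to the plate median of solvent-only wells, or to row and column medians on the industrial chemical plate. Values are medians of three biological replicates grown on separate days.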
# [2] = system: Streptococcus salivarius; experiment: as above; details: 20 µM; 24 h
# How it was run: as §1
SMILES,growth AUC [1],growth AUC [2]
Nc1cc(Cl)nc(C(=O)O)c1Cl,1.01,1.03
Nc1nc2ccccc2[nH]1,0.901,0.953
CCOC(=O)C1CC(=O)C(=C(O)C2CC2)C(=O)C1 (configuration not stated),1,0.988
CC(C)N(C(=O)C(=O)O)c1ccc(F)cc1,0.998,1.05
CC1=C(C(=O)Nc2ccccc2)CCCO1,0.996,1.03
CN(C)C(=O)Nc1ccc(Cl)c(Cl)c1,1.03,1.01
